Laboratory results as given in the supplement of paper PMC3724861.
Many of the other results were omitted from the sample, so hits are more common in it than they were. No count for the full screen is at hand. Unmarked numbers belong to inactive results.

What follows are sequences tested on T1, Caupolican (Caup) homeodomain DNA-binding domain (assay: PBM E-score (8-mer, recovered from the published 9-mer minima) (E-score (dimensionless, -0.5 to 0.5)); Drosophila protein; higher = stronger relative binding preference, active = 0.31 or more).
T1 sequence: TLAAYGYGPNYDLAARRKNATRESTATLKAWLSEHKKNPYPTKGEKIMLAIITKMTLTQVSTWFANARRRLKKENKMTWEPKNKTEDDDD
Method: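 Protein binding microarray (PBM): in vitro transcribed/translated Caupolican (Caup) homeodomain DNA-binding domain (residues 214-303) applied at 100 nM to a universal 8-mer PBM array (Agilent AMADID 015681). The 8-mer enrichment score (E-score, range -0.5 to 0.5) was computed, and each 9-mer score is the minimum E-score of its two constituent 8-mers. The E-score is the same for a 9-mer and its reverse complement; 0.31 is the stated binding threshold.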

| Sequence | PBM E-score |
| --- | --- |
| ACTACCAA | 0.167 |
| CGGGAAAA | -0.0322 |
| GATGTTTA | 0.247 |
| CTTACATC | 0.296 |
| AGATGATG | 0.0748 |
| GATGTCCA | 0.195 |
| AAAGTCAC | 0.0854 |
| ACAGGTAT | 0.203 |
| CGAGCTCA | -0.105 |
| CGTGTCGA | 0.281 |
| AAAGAGTA | 0.0035 |
| GCGCCACA | -0.129 |
| CTTATACA | 0.11 |
| TTCAACAA | 0.299 |
| TACTGCAA | 0.125 |
| GATATGTA | 0.321 (active) |
| ACGAGGTG | 0.0761 |
| CCCAGCAG | -0.201 |
| AGATGCTA | 0.0221 |
| AAGTAACA | 0.306 |
| ACATGTAG | 0.476 (active) |
| CCACATGA | 0.124 |
| TCTTGTCA | 0.329 (active) |
| ATTGTCCG | 0.122 |

| Sequence | PBM E-score |
| --- | --- |
| CGGTACAA | 0.234 |
| ATGTAGCC | 0.145 |
| AATACAGA | 0.18 |
| CCAATCAA | 0.0187 |
| ACAGCAAT | 0.163 |
| ATGTATAA | 0.344 (active) |
| GCTGTGGA | -0.0809 |
| CCACGATA | 0.0391 |
| GCTATGTA | 0.271 |
| AAGTGTAT | 0.144 |
| CGATATTC | -0.0778 |
| CCGGACAG | 0.0176 |
| CATGTAAC | 0.431 (active) |
| CGAATTGC | -0.0371 |
| CTAACATC | 0.208 |
| GCATGACA | 0.21 |
| ACGTACCT | 0.0612 |
| AGCCTGGG | -0.123 |
| ACTAGATG | 0.121 |
| ACATGTAA | 0.468 (active) |
| AGCGACAG | 0.105 |
| CAAGTGGG | -0.0243 |
| GCTGTATA | 0.194 |
| TGTTGTAA | 0.377 (active) |

| Sequence | PBM E-score |
| --- | --- |
| AGGAACAG | 0.0859 |
| ATCAGCTC | 0.00528 |
| TGTAGTAA | 0.376 (active) |
| CTAGGAGC | -0.193 |
| ACAAGGAG | 0.224 |
| GGTCCGAC | -0.0703 |
| ACAGTTGC | 0.0312 |
| CAGGTACG | -0.00719 |
| ATTACAAT | 0.298 |
| CGATCAAA | -0.00998 |
| CTAACGAG | 0.0026 |
| GATCTGGC | -0.0642 |
| TCACAAGA | 0.131 |
| ACGTGTAG | 0.321 (active) |
| CTGTACTC | 0.082 |
| CACATGAG | 0.0472 |
| ATAGTCGG | -0.0656 |
| TGAGGCAA | -0.0847 |
| GACATGGC | 0.314 (active) |
| ACGGCAGT | -0.0873 |
| GTCATGTA | 0.43 (active) |
| CTAGAGCA | -0.132 |
| AAGTAGCG | -0.0607 |
| AACGTGTA | 0.371 (active) |

| Sequence | PBM E-score |
| --- | --- |
| GGTATGTA | 0.277 |
| CTCACAGC | -0.124 |
| GGAGGCAC | -0.154 |
| AAAACAAC | 0.214 |
| ACATGCCA | 0.336 (active) |
| ACTGTTAA | 0.0659 |
| CCGCGGCA | -0.192 |
| ATGGTACG | 0.0989 |
| ATAAACAA | 0.254 |
| GAGCACAC | 0.00424 |
| AGATACAT | 0.368 (active) |
| CTACTCTC | -0.105 |
| ACATGGTA | 0.418 (active) |
| TATCTAGA | 0.0449 |
| AACAACAT | 0.409 (active) |
| CGCTTTAC | 0.0463 |
| ACTTGCAT | 0.137 |
| CTGTCCGC | -0.11 |
| ATACACGG | 0.299 |
| CCATGTCG | 0.362 (active) |
| AGAACATG | 0.406 (active) |
| AATTCAAG | 0.118 |
| CGCTTGGA | -0.0438 |
| AAACATAT | 0.325 (active) |

| Sequence | PBM E-score |
| --- | --- |
| ACATAACT | 0.291 |
| ATCGTGTC | 0.336 (active) |
| ATGTTAGA | 0.329 (active) |
| CAGCCCGA | -0.199 |
| CGCAGAAC | -0.0278 |
| ACGACTGC | -0.0879 |
| AGAACACG | 0.33 (active) |
| AGGCCCCC | -0.398 |
| AAAACAGT | 0.11 |
| CCTGTACG | 0.0896 |
| GTCATGAA | 0.0353 |
| CACATAAC | 0.223 |
| GGCCGTAA | -0.148 |
| AACCATGG | 0.0193 |
| CGTGTGTA | 0.283 |
| AGATGTAC | 0.299 |
| ATATACAT | 0.367 (active) |
| AGAGGATA | 0.0175 |
| CCGTGTAG | 0.286 |
| ACCTGTCT | 0.144 |
| ACGTAATG | 0.16 |
| CTTGTATC | 0.34 (active) |
| CACTAATG | 0.0246 |
| ACCCCGCA | -0.142 |
